TGFb SMAD3 inh – inhibitors of TGF-b signaling; HepG2 CAGA-GFP TGF-b/SMAD3 reporter, GFP fluorescence, 18 h; TGF-beta stimulated, 500 pg/mL final; Potency, µM (titrated, usually from 46.1 µM), for inactives: top-dose activity, negative = inhibition, most hits filed as inhibitors; 410,000 tested, 1.2% active; AID 588855; also: % is scaled to controls: 0 for no effect and ±100 for the full control effect; nearly all actives have a fitted effect of over 65% in size
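GFP signal (ex488/em500-530) from TGF-beta-stimulated HEPG2 CAGA-GFP cells, 500 pg/mL final, 18 h at 37 degrees C in DMEM plus 1% FBS, normalized to unstimulated and DMSO-stimulated controls.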
ATXN2 expr inh – inhibitors of ATXN2 expression; 360,000 tested, 0.72% active; AID 1745845; Potency, µM (highest dose often 57 µM), inactives show at the top dose activity change, negative = inhibition, usual class: inhibitors; HEK-293 ATXN2-luciferase reporter, luminescence, 24 h; also: % is scaled to controls: 0 for no effect and ±100 for the full control effect; nearly all actives have a fitted effect of over 55% in size
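qHTS (up to 57 uM final) was run with 24 h compound exposure of reporter cells at 37 °C. Each well was multiplexed: SteadyGlo luminescence measured ATXN2-luciferase expression after a fluorogenic Gly-Phe-AFC viability readout (25 uM final).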
HepG2 tox-1 – counter-screen for TGF-b inhibitors: cytotoxicity in HepG2 cells | HepG2 CAGA-GFP viability, ATP luminescence, 18 h | Potency, µM (series often up to 46.1 µM), for inactives: at the top dose activity change, negative = cytotoxicity, actives largely listed as cytotoxic | 410,000 tested, 0.76% active | AID 588856
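HepG2 CAGA-GFP cells (1000/well, DMEM with 1% FBS) received compound, then TGF-beta at 500 pg/mL final, and were incubated 18 hours at 37 degrees C. Viability was read by CellTiter-Glo luminescence. Media-only wells were set as complete cell-killing and DMSO as no toxicity.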
S2 tox – reduces viability in counter-screen for ATXN expression inhibitors; S2 cells (HEK-293 line with an ATXN2-luciferase reporter) viability, CellTiter-Fluor protease fluorescence, 24 h; Potency, µM (top dose mostly 56.7 µM), most hits filed as cytotoxic; 400,000 tested, 0.49% active; also: nearly all actives have a fitted effect of over 40% in size
TGFb confirm – confirmation of TGF-b signaling inhibitors in HepG2 reporter cells; shares compounds with TGFb SMAD3 inh; HepG2 CAGA-GFP TGF-b reporter, GFP fluorescence, 18 h; cells stimulated with TGF-beta, 500 pg/mL; Potency, µM (series often up to 46.1 µM), without a hit: at the highest dose activity, negative = inhibition, most hits filed as inhibitors; 1,600 tested, 63% active; AID 720534; also: % is scaled to controls: 0 for no effect and ±100 for the full control effect; nearly all actives have a fitted effect of over 65% in size
HepG2 tox-2 – toxic to HepG2 cells in TGF-b counterscreen; shares compounds with TGFb SMAD3 inh; HepG2 CAGA-GFP viability, ATP luminescence, 18 h; cells stimulated with TGF-beta, 500 pg/mL; Potency, µM (highest dose often 46.1 µM), for inactives: at the highest dose activity, negative = cytotoxicity, hits mostly inhibitors; 1,600 tested, 27% active; AID 720535; also: % is scaled to controls: 0 for no effect and ±100 for the full control effect; nearly all actives have a fitted effect of over 70% in size
CCL64 TGFb inh – TGF-b inhibition, CCL64 orthogonal assay; shares compounds with TGFb SMAD3 inh; Potency, µM (titrated, usually from 46.1 µM), without a hit: top-dose activity, negative = inhibition, most hits filed as inhibitors; AID 720536; 1,600 tested, 41% active; CCL64 CAGA-GFP reporter, TGF-b stimulated, GFP fluorescence, 18 h; also: nearly all actives have a fitted effect of over 65% in size
COP TGFb inh – TGF-b inhibition validated with COP promoter | shares compounds with TGFb SMAD3 inh | AID 720537 | HepG2 COP-GFP TGF-b reporter, GFP fluorescence, 18 h; cells stimulated by added recombinant TGF-beta | Potency, µM (titrated, usually from 46.1 µM), for the others: at the top dose activity, negative = inhibition, actives largely listed as inhibitors | 1,600 tested, 3% active; also: nearly all actives have a fitted effect of over 70% in size
An asterisk follows results filed as active; i = inactive; ? = inconclusive; . = no result shown. A selection: hits, their analogues and other compounds. The true share with any hit is near 2.3%. Calls follow the shape of the dose curve; as a rule, active = well fitted curve in the direction sought with a large enough effect; inconclusive = small, poorly fitted or top-dose-only effect, or another doubt; inactive = no such curve, though single readings can be large; an effect the other way counts as inactive or inconclusive. Potency is read from the fitted curve at half-maximal effect.

SMILES	TGFb SMAD3 inh	ATXN2 expr inh	HepG2 tox-1	S2 tox	TGFb confirm	HepG2 tox-2	CCL64 TGFb inh	COP TGFb inh
O=C(Oc1ccc(Cl)c2cccnc12)N1CCOCC1	-13%	-26%	1%	?	.	.	.	.
CC(=O)Nc1ccc2c(c1)Cc1ccc(Cl)cc1-2	0%	11%	-17%	i	.	.	.	.
CCN(CC)c1ccc(N=Nc2ccc(S(=O)(=O)N(C)C)cc2)c(S(=O)(=O)NCC[n+]2ccccc2)c1	.	.	.	i	.	.	.	.
CN(C)c1ccc(/C=C/c2ccc3cc(N)ccc3n2)cc1	7%	.	-48%	.	.	.	.	.
COc1ccccc1NCC(=O)N/N=C/c1cccnc1	5%	5%	5%	i	.	.	.	.
COc1ccc(/C=C2/CCC(CN3CCOCC3)C2=O)cc1 (stereo not drawn)	5µM*	6.7µM*	11µM*	?	4.6µM*	3.7µM*	4.6µM*	16µM*
CCCCn1nnnc1C(c1ccccc1OC(F)(F)F)N1CCN(C/C=C/c2ccccc2)CC1 (stereo not drawn)	13µM*	-25%	-16%	?	18µM*	-19%	?	21%
COCc1c(C(=O)N2CCN(C3CCCC3)CC2)cnn1-c1nccc(-c2cc(C)sc2C)n1	.	.	.	i	.	.	.	.
CCN(CC)CC(C)(C)C(=O)/C=C/c1ccc(/C=C/C(=O)C(C)(C)CN(CC)CC)cc1	4.5µM*	4µM*	5µM*	5.6µM*	3.3µM*	3.3µM*	4.6µM*	?
Nc1nc(Nc2ccccc2)sc1C(=O)c1ccccc1	5.6µM*	11%	-36%	i	3.7µM*	3.7µM*	21µM*	21%
CO[C@H]1[C@H](NC(=O)C(C)C)c2ccccc2C12CCN(Cc1c(C)nn(C)c1Cl)CC2	.	.	.	i	.	.	.	.
Cc1ccccc1C(=O)NC(C)c1nnc2n1CCN(Cc1ccnc3ccccc13)CC2 (stereo not drawn)	.	.	.	i	.	.	.	.
O=C(C=Cc1ccc(CN(CCO)CCc2c[nH]c3ccccc23)cc1)NO	.	-52%	.	.	.	.	.	.
CC(NC(=O)C1CCOCC1)c1nnc2n1CCN(Cc1cc3c(cc1Cl)OCO3)CC2 (stereo not drawn)	.	.	.	i	.	.	.	.
CNc1nc(-c2c[nH]c3ccccc23)cs1	2%	7%	-28%	i	.	.	.	.
O=[N+]([O-])c1ccc(/C=N\O)o1	.	2%	.	i	.	.	.	.
Oc1ccc(C[C@H]2CNC(=S)N2CC2CCCN2C[C@H](Cc2ccc(O)cc2)N2C[C@H](Cc3ccc(O)cc3)N(CC3CCCCCC3)C2=S)cc1 (stereo partly drawn)	7.9µM*	20µM*	-10%	?	16µM*	?	3.3µM*	13%
O=C(c1[nH]c(C(F)(F)F)nc1-c1ccccc1)N1CCN(c2cccc(C(F)(F)F)n2)CC1	11µM*	-8%	-29%	i	16µM*	-18%	13µM*	0%
O=C1N[C@@H](c2ccccc2)COC(=O)[C@@H](Cc2ccc(F)cc2)CC/C=C/C[C@@H]1CC(=O)N(CCO)Cc1ccccc1	?	?	0%	18µM*	15µM*	-21%	?	25%
COc1ccc(C2/C=C\CN(C(=O)C3CC3)[C@H](Cc3ccccc3)C(=O)N2Cc2ccc(F)cc2)cc1 (stereo partly drawn)	10µM*	0%	-5%	?	?	-25%	?	35%
CCN(CC)CCCNC(=O)c1cc(-c2ccc(O)cc2)on1	?	0%	-13%	?	.	.	.	.
CC[C@]12c3[nH]c4ccc(Cl)cc4c3CCN1C(=O)[C@@H](CC(=O)NC/C=C(\C)CCC=C(C)C)C[C@@H]2C(=O)N1CCN(C(=O)C2CC2)CC1	10µM*	?	-68%	.	?	?	21µM*	66%
CCOC(=O)C1=CCN(S(=O)(=O)c2ccc(C)cc2)C1c1cccc(Cl)c1 (stereo not drawn)	10µM*	?	-32%	i	23µM*	-7%	0%	-8%
COc1ccc(O)c(/C=N/NC(=O)c2cccc(N3CCCC3=O)c2)c1	3%	?	-23%	i	.	.	.	.
CCC(C)NS(=O)(=O)c1ccc(NC(=O)C(Sc2ccccc2)c2ccccc2)cc1 (stereo not drawn)	13µM*	?	-25%	?	?	?	?	53%
SMILES	TGFb SMAD3 inh	ATXN2 expr inh	HepG2 tox-1	S2 tox	TGFb confirm	HepG2 tox-2	CCL64 TGFb inh	COP TGFb inh
CCN(CC)C1CCCCC1NS(=O)(=O)c1ccc(Cl)cc1 (stereo not drawn)	0%	-10%	-5%	i	.	.	.	.
O=C(Nc1nc2ccc(F)cc2s1)c1ccc([N+](=O)[O-])o1	5.6µM*	.	-62%	?	4.6µM*	9.2µM*	?	3%
C[C@H](CO)N1C[C@H](C)[C@@H](CN(C)Cc2ccc(Oc3ccccc3)cc2)Oc2c(NC(=O)c3ccncc3)cccc2C1=O	14µM*	0%	0%	?	23µM*	?	?	37%
Cc1ccc(S(=O)(=O)NCC(=O)Nc2cccc([N+](=O)[O-])c2)cc1	-24%	-14%	-8%	i	.	.	.	.
O=C(NCc1ccccn1)c1cnn(-c2nccc(-c3ccccc3F)n2)c1C1CC1	.	.	.	i	.	.	.	.
CNc1c2cccc(C)c2nc2c(C(=O)NCCN(C)C)cccc12	1.1µM*	?	-7%	.	0.58µM*	0.52µM*	1.3µM*	69%
CCOC(=O)c1c(C)oc2c1c(C=NCc1ccccn1)c(O)c1ccccc12	?	?	-6%	?	?	?	18µM*	29%
CC(C)n1cnc2c(Nc3cccc(Cl)c3)nc(NCCCO)nc21	?	-34%	-15%	?	.	.	.	.
O=[N+]([O-])c1cc2c(c3cccnc13)COCO2	?	-21%	-5%	i	18µM*	-25%	7%	2%
C/C(=N\Nc1ccc([N+](=O)[O-])cc1)c1ccc(N)cc1	-4%	36%	-8%	i	.	.	.	.
O=C1C=C(NC2=CC3OC(c4ccccc4)OCC3OC2=O)CCC1 (stereo not drawn)	10µM*	-25%	-18%	?	10µM*	?	13µM*	27%
CCC(=O)OCC(=O)[C@@]1(OC(=O)CC)[C@H](C)C[C@@H]2[C@H]3CCC4=CC(=O)C=C[C@]4(C)[C@]3(Cl)[C@@H](O)C[C@@]21C	.	.	.	i	.	.	.	.
COc1cccc(CNc2nc3cc(-c4ccccc4)sc3c(=O)n2C)c1	?	3%	-15%	i	.	.	.	.
CC(C)(C)c1ccc(/C=C2\SC(=O)N(CCNC(=O)c3cccc(S(=O)(=O)N4CCOCC4)c3)C2=O)cc1	13µM*	-11%	-19%	?	7.3µM*	?	?	18%

Screens: PubChem BioAssay, National Center for Advancing Translational Sciences (NCATS)
